Consider six compounds from ChEMBL document CHEMBL1961873, “Compounds: GSK PKIS; Assays: Nanosyn kinase panel” (2012).

Values joined by “and” are separate entries in the source; they are usually repeats but may differ in a detail not shown here. Equal values may be shown once.

The target in assay [1] is T1, Ephrin type-B receptor 2 (Homo sapiens) (UniProt P29323).
T1 sequence (whole entry): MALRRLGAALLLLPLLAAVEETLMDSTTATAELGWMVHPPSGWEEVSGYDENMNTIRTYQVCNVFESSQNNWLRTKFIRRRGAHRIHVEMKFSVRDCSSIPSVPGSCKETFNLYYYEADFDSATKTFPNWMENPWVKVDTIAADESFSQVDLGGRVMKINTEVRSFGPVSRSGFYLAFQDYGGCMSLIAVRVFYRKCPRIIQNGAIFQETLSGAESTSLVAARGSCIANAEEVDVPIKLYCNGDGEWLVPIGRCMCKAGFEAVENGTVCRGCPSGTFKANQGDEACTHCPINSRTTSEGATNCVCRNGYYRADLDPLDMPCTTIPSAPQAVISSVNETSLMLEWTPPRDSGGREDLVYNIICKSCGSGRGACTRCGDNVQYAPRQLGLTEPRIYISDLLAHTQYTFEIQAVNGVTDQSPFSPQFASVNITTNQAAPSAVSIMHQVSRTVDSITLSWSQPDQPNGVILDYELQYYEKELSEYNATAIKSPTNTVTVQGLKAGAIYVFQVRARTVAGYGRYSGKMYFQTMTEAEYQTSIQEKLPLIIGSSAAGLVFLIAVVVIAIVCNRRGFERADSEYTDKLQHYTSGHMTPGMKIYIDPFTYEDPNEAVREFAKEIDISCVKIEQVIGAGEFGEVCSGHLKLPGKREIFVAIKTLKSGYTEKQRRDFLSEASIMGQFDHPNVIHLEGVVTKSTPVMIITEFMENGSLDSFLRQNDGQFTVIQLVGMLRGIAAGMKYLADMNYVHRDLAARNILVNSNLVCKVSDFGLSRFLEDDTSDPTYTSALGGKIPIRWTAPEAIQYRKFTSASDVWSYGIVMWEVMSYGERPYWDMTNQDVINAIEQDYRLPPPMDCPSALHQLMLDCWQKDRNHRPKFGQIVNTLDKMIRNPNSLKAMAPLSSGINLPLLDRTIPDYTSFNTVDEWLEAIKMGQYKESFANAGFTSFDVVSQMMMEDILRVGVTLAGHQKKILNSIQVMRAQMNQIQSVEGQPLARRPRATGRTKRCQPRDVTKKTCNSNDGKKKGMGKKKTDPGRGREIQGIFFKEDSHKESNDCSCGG
To be noted: at 1 µM.

For assay [2], the target named is T2, Ephrin type-B receptor 3 (Homo sapiens) (UniProt P54753).
T2 sequence (whole entry): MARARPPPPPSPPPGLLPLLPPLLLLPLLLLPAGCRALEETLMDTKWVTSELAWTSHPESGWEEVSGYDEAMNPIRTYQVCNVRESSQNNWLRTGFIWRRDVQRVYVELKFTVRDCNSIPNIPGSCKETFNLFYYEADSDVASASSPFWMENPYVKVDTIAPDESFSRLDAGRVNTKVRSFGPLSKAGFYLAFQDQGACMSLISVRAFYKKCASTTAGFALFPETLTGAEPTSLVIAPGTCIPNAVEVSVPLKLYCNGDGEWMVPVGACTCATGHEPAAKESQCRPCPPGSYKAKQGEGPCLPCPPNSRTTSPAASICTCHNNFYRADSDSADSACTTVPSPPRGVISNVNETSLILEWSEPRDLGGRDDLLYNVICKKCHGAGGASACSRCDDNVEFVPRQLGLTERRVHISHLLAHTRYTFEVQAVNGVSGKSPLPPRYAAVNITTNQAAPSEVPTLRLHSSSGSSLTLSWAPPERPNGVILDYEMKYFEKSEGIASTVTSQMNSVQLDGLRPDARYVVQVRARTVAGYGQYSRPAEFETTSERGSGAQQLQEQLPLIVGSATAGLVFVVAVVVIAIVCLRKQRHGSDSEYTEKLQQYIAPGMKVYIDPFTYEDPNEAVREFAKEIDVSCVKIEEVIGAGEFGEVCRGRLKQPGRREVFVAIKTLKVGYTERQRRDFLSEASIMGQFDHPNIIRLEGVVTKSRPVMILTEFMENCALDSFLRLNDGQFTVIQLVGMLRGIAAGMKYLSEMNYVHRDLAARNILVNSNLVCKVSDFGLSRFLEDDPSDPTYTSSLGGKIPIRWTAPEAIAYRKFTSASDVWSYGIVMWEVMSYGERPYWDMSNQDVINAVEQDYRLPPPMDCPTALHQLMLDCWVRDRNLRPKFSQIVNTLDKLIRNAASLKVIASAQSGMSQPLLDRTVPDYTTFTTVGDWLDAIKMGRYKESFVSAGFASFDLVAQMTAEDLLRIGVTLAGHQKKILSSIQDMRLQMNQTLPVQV
To be noted: at 0.1 µM.

Assay [3] concerns the target T2, Ephrin type-B receptor 3 (Homo sapiens). The settings on record: at 1 µM.
Assay [4] concerns the target T3, Ephrin type-B receptor 4 (Homo sapiens) (UniProt P54760).
T3 sequence (whole entry): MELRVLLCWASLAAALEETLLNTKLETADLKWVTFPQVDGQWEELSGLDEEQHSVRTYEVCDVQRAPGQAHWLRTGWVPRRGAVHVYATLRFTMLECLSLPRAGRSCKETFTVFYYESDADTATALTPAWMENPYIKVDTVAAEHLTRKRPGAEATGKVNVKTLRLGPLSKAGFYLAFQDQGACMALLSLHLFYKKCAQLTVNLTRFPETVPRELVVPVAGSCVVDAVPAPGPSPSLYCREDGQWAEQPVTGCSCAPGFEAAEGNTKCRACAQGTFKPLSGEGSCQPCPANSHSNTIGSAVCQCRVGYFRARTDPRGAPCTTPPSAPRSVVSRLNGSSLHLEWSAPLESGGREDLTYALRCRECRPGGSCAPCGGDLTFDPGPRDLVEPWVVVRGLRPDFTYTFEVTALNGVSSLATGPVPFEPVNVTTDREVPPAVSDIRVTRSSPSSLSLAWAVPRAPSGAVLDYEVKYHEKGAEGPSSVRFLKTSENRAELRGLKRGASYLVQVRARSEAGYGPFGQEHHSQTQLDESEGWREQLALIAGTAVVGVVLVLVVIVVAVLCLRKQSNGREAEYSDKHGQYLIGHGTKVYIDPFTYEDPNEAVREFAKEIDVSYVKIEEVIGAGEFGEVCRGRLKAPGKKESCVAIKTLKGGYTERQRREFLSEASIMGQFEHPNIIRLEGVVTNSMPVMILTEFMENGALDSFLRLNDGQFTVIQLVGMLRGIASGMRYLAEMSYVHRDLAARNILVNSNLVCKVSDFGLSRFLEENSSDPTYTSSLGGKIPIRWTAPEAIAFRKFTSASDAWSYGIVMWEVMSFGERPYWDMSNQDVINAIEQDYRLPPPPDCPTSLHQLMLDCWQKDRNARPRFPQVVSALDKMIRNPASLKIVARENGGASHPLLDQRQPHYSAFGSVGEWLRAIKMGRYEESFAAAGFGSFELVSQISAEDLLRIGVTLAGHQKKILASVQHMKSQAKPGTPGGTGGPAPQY
To be noted: at 0.1 µM.

In assay [5] the target is T3, Ephrin type-B receptor 4 (Homo sapiens). To be noted: at 1 µM.
In assay [6] the target is Receptor tyrosine-protein kinase erbB-2 (Homo sapiens) (UniProt P04626). To be noted: at 0.1 µM.
Assay [7] has the same target. The settings on record: at 1 µM.
Assay [8] addresses Receptor tyrosine-protein kinase erbB-4 (Homo sapiens) (UniProt Q15303). The settings on record: at 0.1 µM.
The target is the same in assay [9]. To be noted: at 1 µM.
Assay [10] concerns the target Tyrosine-protein kinase Fer (Homo sapiens) (UniProt P16591). The settings on record: at 0.1 µM.
Assay [11] shares this target. The settings on record: at 1 µM.
Assay [12] concerns the target Tyrosine-protein kinase Fes/Fps (Homo sapiens) (UniProt P07332). The settings on record: at 0.1 µM.
Assay [13] shares this target. The settings on record: at 1 µM.
In assay [14] the target is Fibroblast growth factor receptor 1 (Homo sapiens) (UniProt P11362). To be noted: at 0.1 µM.
Assay [15] shares this target. To be noted: at 1 µM.
Assay [16] has as its target Fibroblast growth factor receptor 2 (Homo sapiens) (UniProt P21802). To be noted: at 0.1 µM.
For assay [17] the target is unchanged. The settings on record: at 1 µM.
In assay [18] the target is Fibroblast growth factor receptor 3 (Homo sapiens) (UniProt P22607). The settings on record: at 0.1 µM.
The target is the same in assay [19]. The settings on record: at 1 µM.
Assay [20] concerns the target Fibroblast growth factor receptor 4 (Homo sapiens) (UniProt P22455). The settings on record: at 0.1 µM.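 Also: values are mean percent inhibition of FGFR4.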

Sequence of Fibroblast growth factor receptor 2 (Homo sapiens) (P21802 22-821 limits assumed): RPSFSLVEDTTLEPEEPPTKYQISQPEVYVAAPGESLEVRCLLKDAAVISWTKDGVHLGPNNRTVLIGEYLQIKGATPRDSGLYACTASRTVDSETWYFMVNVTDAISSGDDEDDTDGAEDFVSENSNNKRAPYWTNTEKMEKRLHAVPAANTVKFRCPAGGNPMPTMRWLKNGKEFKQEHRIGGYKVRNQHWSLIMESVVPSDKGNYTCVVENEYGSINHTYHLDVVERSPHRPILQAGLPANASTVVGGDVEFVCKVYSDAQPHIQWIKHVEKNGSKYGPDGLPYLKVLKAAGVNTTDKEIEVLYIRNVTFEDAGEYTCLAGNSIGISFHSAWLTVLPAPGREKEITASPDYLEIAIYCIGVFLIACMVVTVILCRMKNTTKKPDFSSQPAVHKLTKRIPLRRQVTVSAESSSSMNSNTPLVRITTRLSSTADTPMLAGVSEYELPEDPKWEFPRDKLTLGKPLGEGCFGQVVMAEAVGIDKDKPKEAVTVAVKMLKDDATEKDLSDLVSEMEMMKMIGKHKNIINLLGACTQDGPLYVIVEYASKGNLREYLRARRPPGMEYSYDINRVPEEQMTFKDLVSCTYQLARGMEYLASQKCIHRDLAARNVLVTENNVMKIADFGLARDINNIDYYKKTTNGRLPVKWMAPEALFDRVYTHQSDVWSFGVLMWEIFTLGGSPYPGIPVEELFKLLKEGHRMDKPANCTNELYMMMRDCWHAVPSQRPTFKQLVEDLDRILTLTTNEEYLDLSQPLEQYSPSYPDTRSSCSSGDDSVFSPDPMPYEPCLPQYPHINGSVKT
Sequence of Receptor tyrosine-protein kinase erbB-4 (Homo sapiens) (Q15303 whole entry): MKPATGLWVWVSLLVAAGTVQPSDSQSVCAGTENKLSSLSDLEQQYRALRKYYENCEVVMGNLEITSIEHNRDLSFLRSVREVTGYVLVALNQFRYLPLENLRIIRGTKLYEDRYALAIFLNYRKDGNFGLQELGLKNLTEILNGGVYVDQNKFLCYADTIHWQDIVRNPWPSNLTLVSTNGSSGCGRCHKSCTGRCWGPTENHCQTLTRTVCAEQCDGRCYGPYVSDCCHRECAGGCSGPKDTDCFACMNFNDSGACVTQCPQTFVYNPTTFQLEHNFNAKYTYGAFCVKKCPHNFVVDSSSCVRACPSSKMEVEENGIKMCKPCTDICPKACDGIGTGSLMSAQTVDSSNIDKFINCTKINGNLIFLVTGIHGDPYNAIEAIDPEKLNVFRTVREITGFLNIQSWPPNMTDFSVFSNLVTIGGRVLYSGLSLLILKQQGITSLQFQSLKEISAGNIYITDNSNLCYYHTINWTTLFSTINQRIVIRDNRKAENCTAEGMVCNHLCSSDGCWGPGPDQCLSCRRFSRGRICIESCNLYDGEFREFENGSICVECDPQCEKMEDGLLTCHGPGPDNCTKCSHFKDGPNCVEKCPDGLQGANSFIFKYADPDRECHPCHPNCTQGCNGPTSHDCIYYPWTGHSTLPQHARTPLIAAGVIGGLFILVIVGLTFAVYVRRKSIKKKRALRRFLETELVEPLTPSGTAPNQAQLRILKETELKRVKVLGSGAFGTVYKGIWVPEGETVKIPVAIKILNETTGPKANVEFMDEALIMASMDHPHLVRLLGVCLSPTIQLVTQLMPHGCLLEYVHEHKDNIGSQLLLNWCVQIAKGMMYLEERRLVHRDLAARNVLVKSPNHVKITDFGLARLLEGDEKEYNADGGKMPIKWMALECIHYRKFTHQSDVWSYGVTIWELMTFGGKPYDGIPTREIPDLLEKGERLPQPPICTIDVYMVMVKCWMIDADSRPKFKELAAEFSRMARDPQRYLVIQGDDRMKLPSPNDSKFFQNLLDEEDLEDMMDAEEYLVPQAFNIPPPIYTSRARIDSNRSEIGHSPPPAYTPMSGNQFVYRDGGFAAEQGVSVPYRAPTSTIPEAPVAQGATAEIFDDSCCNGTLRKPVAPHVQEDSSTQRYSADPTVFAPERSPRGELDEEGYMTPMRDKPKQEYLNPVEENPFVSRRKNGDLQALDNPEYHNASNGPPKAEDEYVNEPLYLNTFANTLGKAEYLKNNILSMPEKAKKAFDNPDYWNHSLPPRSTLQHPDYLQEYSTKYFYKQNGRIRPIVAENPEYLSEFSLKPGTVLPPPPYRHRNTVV
Sequence of Fibroblast growth factor receptor 1 (Homo sapiens) (P11362 22-822 limits assumed): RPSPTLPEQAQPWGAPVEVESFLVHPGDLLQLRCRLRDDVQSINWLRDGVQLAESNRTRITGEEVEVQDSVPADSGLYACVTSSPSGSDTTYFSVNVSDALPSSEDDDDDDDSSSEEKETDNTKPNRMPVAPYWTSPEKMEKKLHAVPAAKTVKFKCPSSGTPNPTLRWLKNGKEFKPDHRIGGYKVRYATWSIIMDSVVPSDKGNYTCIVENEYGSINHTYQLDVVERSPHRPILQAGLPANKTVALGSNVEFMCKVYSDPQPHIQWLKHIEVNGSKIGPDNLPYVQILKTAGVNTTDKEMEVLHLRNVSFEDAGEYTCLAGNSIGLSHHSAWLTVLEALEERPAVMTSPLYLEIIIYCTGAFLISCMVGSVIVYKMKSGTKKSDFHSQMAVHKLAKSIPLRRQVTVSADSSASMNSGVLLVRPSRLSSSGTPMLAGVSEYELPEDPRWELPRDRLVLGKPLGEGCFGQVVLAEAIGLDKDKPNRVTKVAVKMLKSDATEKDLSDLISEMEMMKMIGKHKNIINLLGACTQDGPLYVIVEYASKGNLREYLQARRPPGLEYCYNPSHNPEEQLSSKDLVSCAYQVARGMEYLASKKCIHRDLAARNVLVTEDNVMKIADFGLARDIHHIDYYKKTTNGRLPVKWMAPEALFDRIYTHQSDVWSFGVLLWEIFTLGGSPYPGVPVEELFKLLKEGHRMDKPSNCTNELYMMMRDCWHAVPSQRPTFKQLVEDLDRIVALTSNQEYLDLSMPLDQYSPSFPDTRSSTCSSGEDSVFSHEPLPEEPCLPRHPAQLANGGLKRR
Sequence of Tyrosine-protein kinase Fes/Fps (Homo sapiens) (P07332 whole entry): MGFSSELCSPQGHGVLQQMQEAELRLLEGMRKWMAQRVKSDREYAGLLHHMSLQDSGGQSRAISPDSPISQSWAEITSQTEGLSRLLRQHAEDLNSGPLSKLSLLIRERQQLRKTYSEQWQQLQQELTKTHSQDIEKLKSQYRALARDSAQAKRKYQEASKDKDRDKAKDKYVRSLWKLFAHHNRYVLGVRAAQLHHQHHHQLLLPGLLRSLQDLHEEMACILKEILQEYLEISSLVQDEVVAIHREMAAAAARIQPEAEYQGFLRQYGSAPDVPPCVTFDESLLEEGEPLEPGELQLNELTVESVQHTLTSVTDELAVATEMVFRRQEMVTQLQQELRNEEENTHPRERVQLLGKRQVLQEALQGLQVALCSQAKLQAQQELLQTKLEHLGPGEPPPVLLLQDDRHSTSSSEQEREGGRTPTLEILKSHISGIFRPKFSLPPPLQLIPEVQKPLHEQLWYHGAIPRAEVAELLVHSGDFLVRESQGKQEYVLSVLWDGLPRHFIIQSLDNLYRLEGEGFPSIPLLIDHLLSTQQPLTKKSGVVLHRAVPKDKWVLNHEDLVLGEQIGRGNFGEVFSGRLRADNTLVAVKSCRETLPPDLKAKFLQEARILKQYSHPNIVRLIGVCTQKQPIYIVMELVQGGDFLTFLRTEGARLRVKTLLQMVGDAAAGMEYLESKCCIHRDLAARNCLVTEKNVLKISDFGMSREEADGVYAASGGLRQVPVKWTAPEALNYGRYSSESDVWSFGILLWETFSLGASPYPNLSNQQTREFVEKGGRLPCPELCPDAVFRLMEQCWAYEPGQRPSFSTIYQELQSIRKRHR
Sequence of Tyrosine-protein kinase Fer (Homo sapiens) (P16591 whole entry, looked up): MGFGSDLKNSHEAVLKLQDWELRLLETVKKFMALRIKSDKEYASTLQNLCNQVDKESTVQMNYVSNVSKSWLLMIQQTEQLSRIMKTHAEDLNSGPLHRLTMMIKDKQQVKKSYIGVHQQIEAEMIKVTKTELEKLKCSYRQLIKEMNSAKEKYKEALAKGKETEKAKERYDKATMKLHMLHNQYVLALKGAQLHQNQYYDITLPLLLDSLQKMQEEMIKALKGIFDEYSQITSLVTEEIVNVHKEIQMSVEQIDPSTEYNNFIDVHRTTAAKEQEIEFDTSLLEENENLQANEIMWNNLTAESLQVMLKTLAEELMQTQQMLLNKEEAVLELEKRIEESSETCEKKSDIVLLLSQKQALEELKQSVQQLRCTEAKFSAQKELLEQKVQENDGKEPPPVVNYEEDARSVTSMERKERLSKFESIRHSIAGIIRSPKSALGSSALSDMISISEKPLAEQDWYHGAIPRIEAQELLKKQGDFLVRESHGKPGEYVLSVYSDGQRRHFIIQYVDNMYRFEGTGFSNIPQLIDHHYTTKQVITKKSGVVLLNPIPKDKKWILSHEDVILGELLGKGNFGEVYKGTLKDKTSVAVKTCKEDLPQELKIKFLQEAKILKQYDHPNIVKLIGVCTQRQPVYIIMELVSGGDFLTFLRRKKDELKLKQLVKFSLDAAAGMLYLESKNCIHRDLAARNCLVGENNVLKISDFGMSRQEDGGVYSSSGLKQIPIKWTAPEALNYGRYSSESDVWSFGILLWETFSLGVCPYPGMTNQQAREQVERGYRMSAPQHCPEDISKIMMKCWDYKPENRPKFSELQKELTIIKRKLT

The inhibition is the relative decrease from the control value, in per cent. For the compound `O=C(O[C@H]1CN[C@H](C#Cc2cc3ncnc(Nc4ccc(OCc5cccc(F)c5)c(Cl)c4)c3s2)C1)N1CCOCC1`, the inhibition in assay [1] was determined as 6.81%; in assay [2], 5.55%; in assay [3] it was 5.83%; in assay [4], 0.52%; in [5], 1.52%; in assay [6], 6.98%. The inhibition turned out to be 52.8% in assay [7]; 82.2% in assay [8]; 85.3% in assay [9]; 5.92% in [10]; 5.25% in assay [11]; 3.88% in [12]. The inhibition in assay [13] worked out at 3.5%; in [14], 1.16%; in assay [15] it was 3.49%; in assay [16] it was 6.97%; in [17] it was 4.24%; in [18], 5.89%. The inhibition in [19] was found to be 6.62%; in assay [20], 1.38%.

`c1cnn2ncc(-c3ccnc(NCCCN4CCOCC4)n3)c2c1`: the inhibition amounted to 9.04% in assay [1]; 6.96% in assay [2]; 3.37% in assay [3]; 1.21% in assay [4]; 1.07% in assay [5]; 1.75% in assay [6]. The inhibition is -0.02% in [7]; 8.02% in assay [8]; 8.49% in assay [9]; 0.82% in [10]; 1.85% in assay [11]; 2.2% in assay [12]. For the same compound, the inhibition in assay [13] stood at 5.72%; in assay [14], 1.29%; in [15], 2.22%; in [16] it was 1%; in assay [17] it was 3.87%; in assay [18], 3.61%. The inhibition is 1.83% in assay [19] and -0.18% in assay [20].

In the case of `CN(c1ccc(NC(=O)NCCN2CCOCC2)cc1)c1ccnc(Nc2ccc(CS(C)(=O)=O)cc2)n1`, the inhibition in assay [1] came to 17.1%; in [2], 3.86%; in assay [3] it was 4.14%; in assay [4], 2.27%; in assay [5] it was 3.53%; in assay [6], 1.62%. In addition, the inhibition in assay [7] is 4.12%; in [8], 6.8%; in assay [9] it was 4.94%; in assay [10] it was 3.77%; in assay [11], 20.6%; in [12], 2.04%. Also, the inhibition in assay [13] was 7.78%; in assay [14], 1.48%; in [15] it was 0.91%; in assay [16] it was 7.93%; in [17], 14.8%; in assay [18], 6.19%. Also, the inhibition stood at 10.3% in assay [19] and 1.27% in assay [20].

As for `O=C1Nc2ccccc2/C1=C1\CCc2cc(O)ccc21`, the inhibition stood at 9.85% in [1]; 7.65% in [2]; 3.73% in assay [3]; 1.66% in assay [4]; 2.84% in assay [5]; 0.88% in [6]. In addition, the inhibition in assay [7] was -3.46%; in [8], 8.95%; in [9] it was 13.7%; in [10] it was 7%; in [11], 22.1%; in assay [12], 4.19%. The inhibition in assay [13] worked out at 6.81%; in [14], 8.16%; in assay [15] it was 23.5%; in assay [16], 9.87%; in assay [17], 31.3%; in assay [18] it was 10.3%. Besides, the inhibition is 30.9% in assay [19] and -1.94% in assay [20].

On to `Nc1nonc1-c1nc2cnccc2n1C1CC1`, for which the inhibition is 14.2% and 3.79% in assay [1]; 5.08% and 1.12% in assay [2]; 6.13% and -2.08% in assay [3]; 2.51% and -2.43% in assay [4]; 1.45% and -3.41% in assay [5]; 1.64% and 0.4% in [6]. Further, the inhibition in assay [7] was -1.67% and -0.01%; in assay [8] it was 1.55% and 2.22%; in assay [9] it was 6.98% and 0.35%; in [10] it was 2% and 1.26%; in assay [11] it was 0.34% and 3.05%; in [12] it was 2.84% and 0.98%. The inhibition was 3.51% and 0.87% in assay [13]; 13.1% and 2.25% in assay [14]; 8.28% and -2.04% in assay [15]; 5.07% and -2.09% in [16]; 8.58% and -2.64% in [17]; 7.58% and 1.46% in assay [18]. The inhibition was 8.03% and -1.3% in assay [19]; 0.52% and -4.76% in assay [20].

As to `O=C(O[C@H]1CN[C@H](C#Cc2cc3ncnc(Nc4ccc5c(cnn5Cc5ccccc5)c4)c3s2)C1)N1CCOCC1`, the inhibition is 1.97% in assay [1]; -0.25% in assay [2]; 2.72% in assay [3]; -1.51% in assay [4]; 0.96% in assay [5]; 6.21% in assay [6]. Further, the inhibition in assay [7] was 48.3%; in assay [8], 107%; in assay [9], 104%; in assay [10] it was -0.71%; in assay [11] it was 0.92%; in [12], -0.09%. Also, the inhibition was -1.2% in [13]; -2.97% in assay [14]; -1.28% in [15]; -0.61% in [16]; -0.52% in assay [17]; 0.4% in assay [18]. The inhibition was 0.43% in [19] and 0.54% in assay [20].
